Bioassay records: PubChem BioAssay, National Center for Advancing Translational Sciences (NCATS)
IMPase cell inh – qHTS Assay for Identifying the Cell-Membrane Permeable IMPase Inhibitors. AID 901, 2007. CHO-M1 cells, IP1 accumulation, HTRF TR-FRET ratio. inhibition (IP1 accumulation), % at 46.1 µM. Inositol monophosphatase 1 (Rattus norvegicus), P97697. 120,000 tested, under 10 active; active = well fitted curve in the direction sought with a large enough effect in the signal ratio, not every such curve was filed as active; inconclusive = small, poorly fitted or top-dose-only effect, or a change in a side signal; inactive = no such curve, though single readings can be large or run the other way; the % refers to the signal ratio;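 also: cells stimulated with carbachol in lithium chloride buffer; higher means more IMPase inhibition seen as more IP1 and lower FRET ratio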
Target sequence (P97697 whole entry, looked up): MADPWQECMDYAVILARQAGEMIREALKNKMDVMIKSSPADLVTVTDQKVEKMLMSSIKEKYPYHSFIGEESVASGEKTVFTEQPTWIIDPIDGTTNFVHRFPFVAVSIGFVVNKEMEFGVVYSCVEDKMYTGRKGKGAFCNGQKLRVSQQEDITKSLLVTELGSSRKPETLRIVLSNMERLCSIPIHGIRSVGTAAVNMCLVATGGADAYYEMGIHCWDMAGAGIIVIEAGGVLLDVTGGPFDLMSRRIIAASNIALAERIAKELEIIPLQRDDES
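In this qHTS, compounds (final up to 46 uM) act on CHO-M1 cells that are then activated through the M1 receptor with carbachol, in pH 7.4 buffer containing 50 mM LiCl, for 30 min. IP1 accumulation is quantified by the IP-One immunoassay.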
HPGD block – qHTS Assay for Inhibitors of HPGD (15-Hydroxyprostaglandin Dehydrogenase). AID 894, 2007. Potency, µM, most hits filed as inhibitors. 15-hydroxyprostaglandin dehydrogenase [NAD(+)] (Homo sapiens), P15428. actives 4.3% (n = 150,000). purified HPGD, NADH fluorescence kinetic, PGE2 substrate
Target sequence (P15428 whole entry, looked up): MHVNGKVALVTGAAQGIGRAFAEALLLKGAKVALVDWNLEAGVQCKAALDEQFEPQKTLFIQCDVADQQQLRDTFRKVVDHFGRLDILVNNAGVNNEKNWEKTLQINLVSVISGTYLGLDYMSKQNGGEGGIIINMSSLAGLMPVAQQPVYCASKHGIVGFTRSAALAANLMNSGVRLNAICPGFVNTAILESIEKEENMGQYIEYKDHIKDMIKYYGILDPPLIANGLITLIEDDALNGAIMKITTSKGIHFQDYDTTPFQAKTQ
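NADH formation kinetics: reaction with 30 uM PGE2 and 1 mM NAD+ (final), 20 nM enzyme, Tris-HCl pH 8 with Tween 20, after 15 min compound preincubation at room temperature. Fluorescence change, last versus first of five reads.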
IMPase Li inh – qHTS Assay for Identifying the Cell-Membrane Permeable IMPase Inhibitors: Potentiation with Lithium; CHO-M1 cells, IP1 TR-FRET (IP-One), carbachol + lithium; Potency, µM (highest dose often 59.4 µM), usual class: inhibitors; actives 0.35% (n = 210,000); AID 1457, 2008; active = well fitted inhibition curve with a large enough effect; inconclusive = small, poorly fitted or top-dose-only effect; inactive = no such curve, though single readings can be large or run the other way;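 also: IP1 builds up when IMPase is blocked and the TR-FRET signal falls; nearly all actives have a fitted effect of over 50% in size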
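Readout is a homogeneous TR-FRET IP1 immunoassay (Ex 320, Em 665 and 620), where raised cytosolic IP1 lowers signal. Cells were CHO-M1 treated 30 min at 37C with test compounds plus a little lithium; AC50 values came from Hill-equation fitting.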
PNC inhibitor – High Content Assay for Compounds that inhibit the Assembly of the Perinucleolar Compartment | actives 3.1% (n = 140,000) | activity change (PNC), negative = inhibition, % at 10 µM | PC3M PTB-GFP, PNC prevalence imaging, 16 h; stronger effect = lower value | AID 2417, 2010;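 active = readout at or below -70, meaning at least 70% loss of cells showing the perinucleolar compartment, a nuclear body marking cancer cells; inconclusive = readout between -30 and a set limit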
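Compounds are pinned in duplicate onto adhered PC3M cells stably expressing GFP-tagged PTB and incubated 16 h at 37 C. Cells are then fixed, nuclei stained with Hoechst, and PNC-positive cells counted.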
ALDH1A1 block – qHTS Assay for Inhibitors of Aldehyde Dehydrogenase 1 (ALDH1A1); AID 1030, 2008; Potency, µM (top dose mostly 75.3 µM), actives largely listed as inhibitors; actives 7.3% (n = 220,000); Purified ALDH1A1, NADH fluorescence, propionaldehyde substrate; Aldehyde dehydrogenase 1A1 (Homo sapiens), P00352
Large screens that a line does not name were inactive; ! = not confirmed by another sample. Only some compounds are listed: those with a hit (about 11% of all), similar ones and a draw of the others. Unless noted, calls follow the shape of the dose curve; as a rule, active = well fitted inhibition curve with a large enough effect (not every such curve was filed as active); inconclusive = small, poorly fitted or top-dose-only effect, or another doubt; inactive = no such curve, though single readings can be large or run the other way.

COc1ccc(O)c(C(=O)c2cnc3c(c2)c(=O)[nH]c(=O)n3C)c1	HPGD block 28µM (no result: IMPase cell inh)
O=c1oc2ccccc2c(NCc2ccccc2F)c1[N+](=O)[O-]	HPGD block 15.8µM, ALDH1A1 block 1.12µM
CCc1nc(SCC(=O)N2CCC(Cc3ccccc3)CC2)c2c(=O)n(C)c(=O)n(C)c2n1	IMPase cell inh inconclusive
CSC(=[SH+])N=N/C(=C1/C=CC=CN1)c1ccccn1.[Cu][Br]	HPGD block inconclusive, ALDH1A1 block 0.63µM (no result: IMPase cell inh, PNC inhibitor)
COC(=O)C1=C(C(=O)OC)[C@@H]2N(C)c3ccccc3[C@@]23C[C@@H](C(=O)OC)N(S(=O)(=O)c2ccc4c(c2)OCCN4C)C3=N1	ALDH1A1 block inconclusive (no result: IMPase cell inh, PNC inhibitor)
NC(=O)C1C(c2ccccc2)=C1c1ccccc1	PNC inhibitor -127
COc1ccc(CN2CCN(C(=O)C3CCC(CNS(=O)(=O)c4ccccc4)CC3)CC2)c(OC)c1OC (configuration not stated)	ALDH1A1 block 14µM (no result: IMPase cell inh, HPGD block, PNC inhibitor)
O=C(Nc1ccc(OC(F)F)c(Cl)c1)Nc1ccc2c(c1)OCO2	PNC inhibitor -87
N#C/C(C(=O)NCc1ccco1)=C1/SC=C(c2ccccc2)N1c1ccccc1	HPGD block inconclusive, IMPase Li inh 11µM, ALDH1A1 block inconclusive (no result: IMPase cell inh)
O=C(Nc1cccc(S(=O)(=O)Nc2ccccc2F)c1)c1ccc2ccccc2n1	ALDH1A1 block 3.2µM (no result: IMPase cell inh, HPGD block, PNC inhibitor)
Nn1c(-c2cccc(Br)c2)n[nH]c1=S	ALDH1A1 block 22µM
CCOc1ccc(OCCCN(C)C)cc1	PNC inhibitor inconclusive, ALDH1A1 block 14µM
O=C(C1=C(O)C(=O)N(c2ncccn2)C1c1ccc(Cl)c(Cl)c1)c1ccco1 (configuration not stated)	HPGD block inconclusive, IMPase Li inh inconclusive, PNC inhibitor inconclusive, ALDH1A1 block 7.9µM
CC(C)(C)N1C(=O)[C@H]2[C@H]3[C@H](O)[C@H](O)C/C(=N/NC(=O)OCc4ccccc4)[C@H]3CC[C@@H]2C1=O	none (no result: IMPase cell inh, HPGD block, IMPase Li inh, PNC inhibitor)
Cc1cc(C(=O)Nc2c(C)nn(Cc3c(Cl)cccc3Cl)c2C)no1	none
COc1ccc(-c2noc(-c3cccc(Cl)c3)n2)cc1OC	none (no result: IMPase cell inh)
CCNC(=O)c1sc(=S)n(CC)c1N	HPGD block 17.8µM, ALDH1A1 block inconclusive
CC1=C2C(CCS2(=O)=O)CC2(C1)C(=O)OC(C)(C)OC2=O (configuration not stated)	none
CSc1nc(=S)c2[nH]c(=S)[nH]c2[nH]1	ALDH1A1 block 1.4µM (no result: IMPase cell inh, HPGD block, IMPase Li inh, PNC inhibitor)
Cc1nc2sc3c(c2c(=O)o1)CCC3	HPGD block 20µM, ALDH1A1 block 25µM
CCn1c(C)c(C(C)=O)c(N2CCN(c3ccccc3)CC2)nc1=S	PNC inhibitor inconclusive, ALDH1A1 block 11µM
CCSCc1nnc(SCC(=O)Nc2cccc(SC)c2)n1C	ALDH1A1 block 20µM
CCOC(=O)c1[nH]n(-c2ccc(Cl)cc2)c(=O)c1C	PNC inhibitor -114, ALDH1A1 block inconclusive (no result: IMPase cell inh)
Cc1ccc(Cn2nc(C)c(NC(=O)CCCn3nc(C)c([N+](=O)[O-])c3C)c2C)cc1	PNC inhibitor inconclusive (no result: IMPase cell inh)
CCN1C(=O)[C@H]2[C@H]3[C@H](O)[C@H](O)C/C(=N/OC/C=C(\C)CCC=C(C)C)[C@H]3CC[C@@H]2C1=O	none (no result: IMPase cell inh, HPGD block, IMPase Li inh, PNC inhibitor)
CC(/C=N/n1c(-c2ccco2)n[nH]c1=S)=C\c1ccccc1	HPGD block 2.5µM, PNC inhibitor inconclusive
O=C(/C=C/c1ccco1)N1CCN(S(=O)(=O)c2ccc(F)c(F)c2F)CC1	ALDH1A1 block inconclusive (no result: IMPase cell inh, HPGD block, PNC inhibitor)
Cn1cc(SCC(=O)N2CCN(c3ccccc3)CC2)c2ccccc21	none
CSc1nc(O)c(/C=C2\C=Nc3ccccc32)[nH]1	HPGD block inconclusive, ALDH1A1 block inconclusive (no result: IMPase cell inh)
COc1cccc(Nc2ncc3nc(-c4ccccc4)c(=O)n(Cc4cccs4)c3n2)c1	ALDH1A1 block inconclusive (no result: IMPase cell inh, HPGD block, PNC inhibitor)
O=C(C[n+]1ccc(Cc2ccccc2)cc1)Nc1ccc([N+](=O)[O-])cc1Cl	ALDH1A1 block 20µM (no result: IMPase cell inh, HPGD block, PNC inhibitor)
CC1(C)SC2C(NC(=O)Cc3ccccc3)C(=O)N2C1C(=O)O (configuration not stated)	none (no result: IMPase cell inh, PNC inhibitor)
CCn1c(N)c(C(=O)NCCCOC)sc1=S	HPGD block 14.1µM, PNC inhibitor inconclusive, ALDH1A1 block 3.16µM
CCN1C(=O)C=CC1=O	ALDH1A1 block inconclusive (no result: PNC inhibitor)
Cc1ccc(S(=O)(=O)Nc2cccc(-c3cn4ccsc4n3)c2)cc1	ALDH1A1 block 15.8µM
C=CCN=c1scc(-c2ccc3c(c2)NC(=O)CO3)n1/N=C(\C)c1ccccn1	ALDH1A1 block 2.8µM (no result: IMPase cell inh, HPGD block, PNC inhibitor)
COc1ccc(OC)c(C2C(C(C)=O)=C(O)C(=O)N2c2ccc(F)cc2)c1 (configuration not stated)	IMPase Li inh inconclusive, ALDH1A1 block inconclusive
CC(C)c1ccc(NC(=O)C(c2ccccc2)N2CC(=O)Nc3ccccc32)cc1 (configuration not stated)	ALDH1A1 block inconclusive (no result: IMPase cell inh)
Cc1ccc2c(c1)/C(=C/c1ccco1)C(=O)N2	ALDH1A1 block inconclusive (no result: IMPase cell inh, HPGD block, PNC inhibitor)
CC(C)c1ccc(NC(=O)Cn2c(=O)n(CC3CCC(C(=O)NCCc4ccccc4)CC3)c(=O)c3ccccc32)cc1 (configuration not stated)	none (no result: HPGD block, IMPase Li inh, PNC inhibitor, ALDH1A1 block)
CS(=O)(=O)N1CCN(C(=O)c2ccc(-c3ccccc3)cc2)CC1	PNC inhibitor -83
Cc1ccc2c(c1)C(CCN)C(=O)N2Cc1ccccc1 (configuration not stated)	ALDH1A1 block 32µM
Cc1cc(/C=N\NC(=O)c2cccs2)c(C)n1-c1ccc2ncccc2c1	HPGD block inconclusive, PNC inhibitor inconclusive, ALDH1A1 block 20µM
COC(=O)C1=C(C(=O)OC)[C@@H]2N(Cc3ccccc3)c3ccccc3[C@@]23C[C@@H](C(=O)OC)N(S(=O)(=O)c2ccc([N+](=O)[O-])cc2)C3=N1	none (no result: IMPase cell inh, PNC inhibitor)
COc1ccc(Oc2ncc3ncc(=O)n(C4CC4)c3n2)cc1	none (no result: IMPase cell inh, HPGD block, PNC inhibitor)
O=C(/C=C/NCC(=O)c1ccccc1)c1ccc(Br)cc1	PNC inhibitor -97, ALDH1A1 block 7.9µM
COc1cc(NC(=S)N2CCN(c3ccccn3)CC2)cc(OC)c1OC	ALDH1A1 block inconclusive (no result: IMPase cell inh, HPGD block, PNC inhibitor)
Cc1ccc(N2C(=O)CC(N3CCN(C)CC3)C2=O)cc1 (configuration not stated)	PNC inhibitor -100
COCCCn1c(=S)[nH]c2c(sc3ccccc32)c1=O	IMPase Li inh 10µM, ALDH1A1 block inconclusive (no result: IMPase cell inh, HPGD block, PNC inhibitor)
